Assay results from PubChem BioAssay (NCI).
This is part of a sample that, as a whole, favours compounds with a hit. Of some 79,000 tested, about 15% had one in any assay. Values without a mark were called inactive. Active and inactive are the calls of the source. Cut-off read from the data, not from the text of the source: active = growth inhibition above about 70%; inactive = the rest.

Key:
[1] = NCI Yeast Anticancer Drug Screen. Data for the rad50 strain (AID 155);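 note: 0% = growth of vehicle-only cultures of the same strain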; settings: S. cerevisiae rad50 strain growth inhibition, hits give high values
How it was run: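 Yeast carrying a defined DNA repair defect were exposed to test compounds, and growth was compared with vehicle-treated controls to give percent inhibition.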

[2] = NCI Yeast Anticancer Drug Screen. Data for the mec2-1 strain (AID 157); settings: S. cerevisiae mec2-1 strain, hits give high values
How it was run: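 Readout is yeast growth inhibition, normalised to vehicle-treated controls, in the mec2-1 strain exposed to compound.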

[3] = NCI Yeast Anticancer Drug Screen. Data for the sgs1 mgt1 strain (AID 161);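 note: 0% = growth of cultures given vehicle only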; settings: S. cerevisiae sgs1 mgt1 strain, hits give high values
How it was run: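 Yeast cells carrying a defined DNA-repair defect were exposed to test compounds. Growth inhibition was measured relative to vehicle-treated controls.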

[4] = NCI Yeast Anticancer Drug Screen. Data for the cln2 rad14 strain (AID 165);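 note: 0% = growth equal to vehicle treated cultures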; settings: S. cerevisiae cln2 rad14 strain, hits give high values
How it was run: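 Relative to vehicle controls, growth inhibition of compound-treated cln2 rad14 yeast was recorded.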

[5] = NCI Yeast Anticancer Drug Screen. Data for the bub3 strain (AID 167); settings: S. cerevisiae bub3 mutant strain, hits give high values
How it was run: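 Compounds were applied to a genetically altered yeast strain carrying a cell-cycle control defect. Growth inhibition was scored against vehicle-treated controls.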

[6] = NCI Yeast Anticancer Drug Screen. Data for the mlh1 rad18 strain (AID 175); settings: S. cerevisiae mlh1 rad18 strain growth inhibition, hits give high values
How it was run: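 Test agents were incubated with a yeast strain of defined genotype (DNA damage repair defect). Inhibition of growth was derived by comparison with vehicle-exposed cultures.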

[7] = at 5.0 µM (retest, dose inferred, filed as 0.5)
[8] = at 50.0 µM (retest, dose inferred, filed as 5.0)

Row | SMILES | growth inhibition [1, 7] | growth inhibition [1, 8] | growth inhibition ([1]; at 50.0 µM) | growth inhibition [2, 7] | growth inhibition [2, 8] | growth inhibition ([2]; at 50.0 µM) | growth inhibition [3, 7] | growth inhibition [3, 8] | growth inhibition ([3]; at 50.0 µM) | growth inhibition [4, 7] | growth inhibition [4, 8] | growth inhibition ([4]; at 50.0 µM) | growth inhibition [5, 7] | growth inhibition [5, 8] | growth inhibition ([5]; at 50.0 µM) | growth inhibition [6, 7] | growth inhibition [6, 8] | growth inhibition ([6]; at 50.0 µM)
1 | CCCCN=C(c1ccc(O)cc1)c1ccc(OC)cc1O | -4% | 20% | 42.7% | -1% | 15% | 18.6% | -2% | 37% | 64.1% | -3% | 20% | 26.6% | -5% | 42% | 58% | -4% | 22% | 36%
2 | CC(C)OCc1cccc2ccnc(COC(C)C)c12 | -20% | 53% | 20.8% | 8% | 14% | 25.6% | -10% | 35% | 24.9% | -15% | 87% (active) | 20.6% | -11% | 91% (active) | 20.2% | 28% | 50% | 25.1%
3 | Oc1cccc(Oc2cccc(Oc3ccccc3)c2)c1 | 1% | 99% (active) | 99.4% (active) | 1% | 99% (active) | 99.3% (active) | -6% | 99% (active) | 99.5% (active) | -23% | 99% (active) | 99% (active) | 30% | 99% (active) | 99.4% (active) | 2% | 99% (active) | 99.3% (active)
4 | Cc1ccc(O)c(Cc2ccc(Cl)cc2)c1 | -146% | 97% (active) | 74.7% (active) | -54% | 99% (active) | 99.8% (active) | -56% | 99% (active) | 64.3% | -80% | 99% (active) | 99.5% (active) | -76% | 98% (active) | 99.6% (active) | -119% | 96% (active) | 99.6% (active)
5 | COc1ccc(C)c2nc3ccccc3nc12 | -119% | 86% (active) | 97% (active) | -42% | 24% | 74.5% (active) | -64% | 51% | 38.7% | -49% | 37% | 56.2% | -58% | 31% | 91.9% (active) | -110% | 67% | 87.7% (active)
6 | CN(C)CCC(=O)N1C/C(=C\c2ccc(Cl)c(Cl)c2)C(=O)/C(=C/c2ccc(Cl)c(Cl)c2)C1 | 98% (active) | 97% (active) | 91.7% (active) | 99% (active) | 98% (active) | 89.8% (active) | 99% (active) | 97% (active) | 88.2% (active) | 98% (active) | 98% (active) | 90% (active) | 99% (active) | 98% (active) | 91.3% (active) | 99% (active) | 97% (active) | 88.9% (active)
7 | CCN(CC)c1ccc(NC(C(=O)c2ccccc2)c2ccc3c(c2)OCO3)cc1 (configuration not stated) | -23% | -26% | 27.2% | -3% | 5% | 32.7% | -23% | 14% | 46.1% | -1% | -10% | -8.35% | 3% | 14% | 25.9% | -4% | 12% | 42.5%
8 | O/N=C(/C[N+]12CN3CN(CN(C3)C1)C2)c1ccc(I)cc1 | 0% | 20% | 91.6% (active) | -4% | 40% | 84% (active) | -4% | 55% | 96.2% (active) | -1% | 23% | 91.7% (active) | 1% | 12% | 77.6% (active) | 12% | 57% | 92% (active)
9 | O=C1C(N2CCOCC2)=C(Cl)C(=O)c2ncccc21 | 66% | 95% (active) | 83.8% (active) | 30% | 97% (active) | 83.8% (active) | 35% | 96% (active) | 89.8% (active) | 13% | 92% (active) | 89% (active) | 31% | 97% (active) | 89.7% (active) | 61% | 96% (active) | 89.3% (active)
